# Test results as given in PubChem BioAssay.
# Where “and” joins values, the source holds several entries; their conditions need not be identical. Identical values can stand only once. Calls of active or inactive are those of the source.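 How the source made its calls, unless noted: active means mean z-score across replicates of 1.96 or higher in either the MELAS or the Rieske mutant cell line; inactive means the rest.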
# Tests used:
# [1] = sensitizers of A549 cells to miR-34 induction, primary screen, imaging, A549 dox-inducible miR-34, nuclei and caspase counts (AID 1347080;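 active means compounds whose cell count with miR-34 switched on is under 0.7 times the count with it off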); settings: A549 miR-34 inducible, Hoechst nuclei count, 48 h
# [2] = survival rescue of mitochondrial mutant cells in low glucose, primary screen, MELAS cybrids, Rieske KO mouse fibroblasts, CellTiter-Glo (AID 1508586);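 further: z relative to plate mean and SD of compound and empty wells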
# [3] = stronger effect = lower value, cell number ratio, induced over uninduced
# [4] = measured here: relative caspase fold change +Dox/-Dox
# [5] = measured here: total cells with miR-34 induction, stronger effect = lower value
# [6] = measured here: total cells without miR-34 induction
# [7] = MELAS cybrid survival, CellTiter-Glo 48 h, stronger effect = higher value
# [8] = Rieske KO mouse fibroblast survival, CellTiter-Glo 72 h
# Further: test concentration not given here.
Structure (SMILES),"fold change [1, 3]","fold change [1, 4]","cell count [1, 5]","cell count [1, 6]","z-score [2, 7]","z-score [2, 8]"
CCOC(=O)C(N)Cc1ccc(-c2cc(OC(c3ccc(Cl)cc3-n3ccc(C)n3)C(F)(F)F)nc(N)n2)cc1 (stereo not given),0.982 (inactive),0.783,8120,8260,0.073 (inactive),0.184
CCN(CC)CCOC(=O)c1ccc(N)cc1Cl,0.9 (inactive),1.29,9150,10200,-0.309 (inactive),-0.153
CNc1nc(-c2ccc3c(N)n[nH]c3c2)cc(N2CC(C(=O)NC3CCCCC3)CCC2C)n1 (stereo not given),0.8 (inactive),0.791,6100,7620,0.231 (inactive),-0.229
Nc1nc2c(ncn2C2OC(CO)C(O)C2O)c(=O)[nH]1 (stereo not given),0.891 (inactive),0.755,8140,9140,-0.357 (inactive),-0.0165
CC1CCN(CCC2CCCN2S(=O)(=O)c2cccc(O)c2)CC1 (stereo not given),0.96 (inactive),0.546,7750,8080,-0.371 (inactive),-0.0766
OC1CO[C@H]2C(O)CO[C@H]12 (stereo not given in full),0.905 (inactive),0.942,8830,9750,-0.254 (inactive),-0.154
C#C[C@@]1(O)CC[C@H]2[C@@H]3CCc4cc(O)ccc4[C@@H]3CC[C@@]21C,0.952 (inactive),0.969,6120,6420,0.773 (inactive),0.776
CNC(=O)C(Cc1c[nH]c2ccccc12)NC(=O)C(CC(=O)NO)CC(C)C (stereo not given),0.883 (inactive),0.261,7640,8650,0.112 (inactive),0.643
CC(Cc1cc2c(c(C(N)=O)c1)N(CCCO)CC2)NCCOc1ccccc1OCC(F)(F)F (stereo not given),0.869 (inactive),0.814,6950,8000,-0.42 (inactive),-0.511
CC(C)c1ccc(NC(=O)Cn2cnc3c2c(=O)n(C)c(=O)n3C)cc1,0.933 (inactive),1.42,7540,8090,0.298 (inactive),-0.444
CC1(C)O[C@H]2CC(=O)OC[C@]23[C@H]2CC[C@@]4(C)C(c5ccoc5)OC(=O)C5O[C@]54[C@@]2(C)C(=O)C[C@@H]13 (stereo not given in full),0.854 (inactive),0.906,8580,10000,-0.275 (inactive),-0.503
Cc1nc(N(C)C(=O)Cc2ccc(-c3ccccn3)cc2)sc1S(N)(=O)=O,0.911 (inactive),0.414,7530,8270,-0.339 (inactive),-0.561
O=C1c2c(O)cccc2[C@H]([C@@H]2OC(CO)C(O)C(O)C2O)c2cc(CO)cc(O)c21 (stereo not given in full),0.88 (inactive),0.843,8560,9720,-0.344 (inactive),-0.143
O=[N+]([O-])c1cn2c(n1)OCC(OCc1ccc(OC(F)(F)F)cc1)C2 (stereo not given),0.949 (inactive),0.871,6600,6960,-0.338 (inactive),0.787
O=C(O)CCCN1CCC(OC(c2ccc(Cl)cc2)c2ccccn2)CC1 (stereo not given),0.967 (inactive),1.77,8100,8370,0.387 (inactive),-0.496
O=C(c1cccc(Cl)c1F)N1CCN(Cc2cccc(Nc3nccs3)n2)CC1,0.822 (inactive),4.5,2250,2740,-0.421 (inactive),-0.143
CC(C)(C)[N+]([O-])=Cc1ccc(S(=O)(=O)O)cc1S(=O)(=O)O,0.908 (inactive),1.03,9880,10900,-0.368 (inactive),0.732
CC(CCC(=O)O)[C@H]1CC[C@H]2[C@@H]3C(O)C[C@@H]4CC(O)CC[C@]4(C)[C@@H]3CC[C@]12C (stereo not given in full),0.91 (inactive),1.28,8880,9760,-0.306 (inactive),0.756
CCCCCCCCCCCCCCCC(=O)OC1C(SC)OC(C(NC(=O)C2CC(CCC)CN2C)C(C)Cl)C(O)C1O (stereo not given),0.883 (inactive),0.558,9240,10500,-0.438 (inactive),-0.237
O=C(O)CC1CC(c2ccccc2)=NO1 (stereo not given),0.969 (inactive),0.43,8760,9040,-0.328 (inactive),0.698
O=C(O)C1=CC(O)C(O)C(O)C1 (stereo not given),0.975 (inactive),0.723,9710,9960,-0.355 (inactive),0.667
OCC(O)C(O)C(O)C(O)CO (stereo not given),0.977 (inactive) and 0.927 (inactive),0.781 and 0.815,7830 and 9620,8020 and 10400,-0.426 (inactive) and -0.241 (inactive),-0.124 and 0.173
CC(NC(=O)C(Cc1ccccc1)NC(=O)OCc1ccccc1)C(=O)CF (stereo not given),0.911 (inactive),0.415,8780,9640,-0.389 (inactive),-0.551

Structure (SMILES),"fold change [1, 3]","fold change [1, 4]","cell count [1, 5]","cell count [1, 6]","z-score [2, 7]","z-score [2, 8]"
COC(=O)C1=COC(O)[C@@H]2C(CO)=CC[C@H]12 (stereo not given in full),0.899 (inactive),1,8660,9630,-0.314 (inactive),-0.656
NC1=N[C@@]2(c3cc(NC(=O)c4ccc(F)cn4)ccc3F)COC[C@@H]2CS1,0.902 (inactive),1.51,8500,9420,-0.211 (inactive),0.113
O=C(C=Cc1ccc2ccccc2n1)c1ccncc1,0.681 (active),0.506,2580,3790,0.232 (inactive),1.5
COc1cc(-c2ncn(C=CC(=O)OC(C)C)n2)cc(C(F)(F)F)c1,0.884 (inactive),0.634,2040,2310,-0.00249 (inactive),-7.09
CCN(CC)CCN(Cc1ccc(-c2ccc(C(F)(F)F)cc2)cc1)C(=O)Cn1c(SCc2ccc(F)cc2)nc(=O)c2c1CCC2,0.577 (active),1.58,1110,1920,-0.397 (inactive),-1.15
Cc1cc(C=C2SC(=S)NC2=O)c(C)n1-c1cccnc1,0.889 (inactive),0.503,7760,8720,-0.359 (inactive),-0.24
CC(NC(=O)Cc1cc(F)cc(F)c1)C(=O)NC(C(=O)OC(C)(C)C)c1ccccc1 (stereo not given),0.856 (inactive),0.819,7300,8530,-0.187 (inactive),0.801
CCC1OC(=O)C(C)C(OC2C[C@@](C)(OC)C(O)C(C)O2)C(C)C(OC2OC(C)CC(N(C)C)C2O)[C@](C)(O)CC(C)CN(C)C(C)C(O)[C@]1(C)O (stereo not given in full),0.925 (inactive),0.82,8110,8770,-0.213 (inactive),0.708
O=C(CSc1nc2c(c(=O)n1-c1ccccc1)SCC2)Nc1ccc(-c2ccccc2)cn1,0.945 (inactive),0.349,7310,7740,-0.49 (inactive),0.404
C[C@@]12CC[C@H]3c4ccc(O)cc4CC(CCCCCCCCCS(=O)CCCC(F)(F)C(F)(F)F)[C@H]3[C@@H]1CCC2O (stereo not given in full),0.975 (inactive),0.957,4560,4680,-0.569 (inactive),0.522
Cc1nc(Nc2n[nH]c3c2CN(C(=O)NC(CN(C)C)c2ccccc2)C3(C)C)c2sccc2n1 (stereo not given),1.06 (inactive),0.274,1510,1420,0.106 (inactive),-7.7
Cc1ccc(C(=O)N(CCCN)C(c2oc3cc(Cl)ccc3c(=O)c2Cc2ccccc2)C(C)C)cc1 (stereo not given),0.942 (inactive),0.732,1220,1290,2.62 (active),0.0146
CCN1CC(C)n2c(c(O)c3c(=O)n(Cc4ccc(F)c(Cl)c4)nc(C(=O)NC)c32)C1=O (stereo not given),1.07 (inactive),0.451,7640,7150,-0.423 (inactive),0.325
COc1cc(C2Oc3cc(C4Oc5cc(O)cc(O)c5C(=O)C4O)ccc3OC2CO)ccc1O (stereo not given),0.923 (inactive),0.695,9600,10400,-0.412 (inactive),0.872
CC(=Cc1ccccc1)C=C1SC(=S)N(CC(=O)O)C1=O,0.909 (inactive),0.759,8290,9130,-0.0963 (inactive),0.707
C=C1C(CO)C(O)CC1n1cnc2c(=O)[nH]c(N)nc21 (stereo not given),1.01 (inactive),0.924,7270,7170,-0.366 (inactive),-0.0519
O=C(NNc1nc2cc(F)ccc2n2cccc12)c1cnccn1,0.939 (inactive),0.345,2180,2330,1.52 (inactive),-2.55
CC1C[C@H]2[C@@H]3CCC4=CC(=O)C=C[C@]4(C)[C@]3(Cl)C(O)C[C@]2(C)[C@]1(OC(=O)c1ccco1)C(=O)CCl (stereo not given in full),0.916 (inactive),0.877,4380,4780,-0.46 (inactive),-0.518
O=C(OC1C[N+]2(CCCOc3ccccc3)CCC1CC2)C(O)(c1cccs1)c1cccs1 (stereo not given),0.946 (inactive),1.31,8940,9450,-0.202 (inactive),-0.179
Nc1nc(CC(=O)Nc2ccc(CCNCC(O)c3ccccc3)cc2)cs1 (stereo not given),0.898 (inactive),1.03,8660,9650,-0.0817 (inactive),-0.148
CC(CN1CC(=O)NC(=O)C1)N1CC(=O)NC(=O)C1 (stereo not given),0.969 (inactive),1.09,5760,5950,-0.442 (inactive),0.325
OCC1OC(Oc2ccc(O)cc2)C(O)C(O)C1O (stereo not given),0.859 (inactive),1.01,7730,9000,-0.228 (inactive),0.468
